Hit rate of the full screen: of about 310,000 compounds, about 1,200 (0.39%) were called active. How the calls were made is not given here. These entries were drawn from the full list. Results with a measured potency or affinity are listed apart.
target: Large T antigen (Simian virus 40) (UniProt P03070); assay: TAg ATPase/helicase activity blockers – biochemical (AID 1903); conditions: SV40 large T antigen ATPase/helicase inhibition assay; at 20 µM; hits give high values
Sequence (P03070 whole entry, looked up): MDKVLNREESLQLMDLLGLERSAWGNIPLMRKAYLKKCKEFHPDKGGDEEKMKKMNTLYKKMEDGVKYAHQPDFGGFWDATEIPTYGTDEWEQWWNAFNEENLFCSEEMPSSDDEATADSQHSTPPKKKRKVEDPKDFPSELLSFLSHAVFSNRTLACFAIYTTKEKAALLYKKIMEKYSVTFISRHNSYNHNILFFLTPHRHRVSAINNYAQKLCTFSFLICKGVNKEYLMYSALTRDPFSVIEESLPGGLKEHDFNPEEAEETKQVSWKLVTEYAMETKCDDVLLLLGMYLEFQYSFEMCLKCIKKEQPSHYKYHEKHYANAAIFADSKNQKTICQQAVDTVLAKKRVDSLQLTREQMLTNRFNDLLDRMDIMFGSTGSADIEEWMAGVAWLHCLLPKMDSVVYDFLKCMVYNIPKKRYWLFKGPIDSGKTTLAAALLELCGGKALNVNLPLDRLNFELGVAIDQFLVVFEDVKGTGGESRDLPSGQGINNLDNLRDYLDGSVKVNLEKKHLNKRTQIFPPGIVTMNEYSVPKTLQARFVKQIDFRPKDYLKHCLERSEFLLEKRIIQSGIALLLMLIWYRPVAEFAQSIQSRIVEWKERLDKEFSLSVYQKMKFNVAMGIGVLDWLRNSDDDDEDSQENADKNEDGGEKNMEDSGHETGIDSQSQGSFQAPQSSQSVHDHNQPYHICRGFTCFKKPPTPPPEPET

inhibition, inactive:
NS(=O)(=O)c1ccc(CCNC(=O)C(=O)Nc2cc3c4c(c2)CC(=O)N4CCC3)cc1 10.2%
CCN(C(=O)COC(=O)c1cncc(Br)c1)C1CCS(=O)(=O)C1 (configuration not stated) 2.6%
CN(C)S(=O)(=O)c1cccc(COC(=O)c2ccc(Cl)cc2O)c1 4.75%
CCn1ccnc1CNC(=O)CC1C(=O)NCCN1Cc1ccc(OC)cc1OC (configuration not stated) 8.33%
CC(OC(=O)c1ccc(NS(=O)(=O)c2cccs2)cc1)C(=O)N(C)C1CCCCC1 (configuration not stated) 12.6%
O=C(NCCCO)c1ccc2[nH]c3c(c2c1)CCCC3 2.41%
COc1ccccc1OC(C)C(=O)Nc1nc(-c2ccc(S(=O)(=O)N3CCOCC3)cc2)cs1 (configuration not stated) -2.76%
O=C(O)CCC(=O)NNC(=O)c1ccc([N+](=O)[O-])cc1 24.3%
CN1CCN(c2ccccc2NC(=O)c2ccc(N3CCCCC3)c([N+](=O)[O-])c2)CC1 1.97%
COc1cc(C(=O)NCc2nnc(SCC(=O)NC3CCCCC3)o2)cc(OC)c1OC 9.82%
CNC(=S)N(CCCO)Cc1cc2cc3c(cc2[nH]c1=O)OCO3 4.07%
N#Cc1cc2c(nc1SCC(=O)Nc1sc3c(c1C#N)CCC3)CCCCCC2 -1.85%
Cc1nc(NC(=O)CCl)sc1C(=O)N(C)C 22.7%
C#CCOCCOCCOCCNc1nc(N2CCN(C(=O)CCCCCCCCCCNC(=O)[C@H]([C@@H](C)CC)n3cc(CCCCN=C(N)N)nn3)CC2)nc(N2CCN(C(=O)CCCCCCCCCCNC(=O)[C@@H]([C@H](C)O)n3cc(C)nn3)CC2)n1 7.94%
C#CCOCCOCCOCCNc1nc(N2CCOCC2)nc(N2CCN(C(=O)CCCCCCCCCCNC(=O)[C@H]([C@@H](C)CC)n3cc(CCCCN=C(N)N)nn3)CC2)n1 5.58%
CCOC(=O)c1cc(-c2ccc(OC)cc2)n(CCC(=O)NCCN2CCC(C)CC2)c1C 5.63%
CCN(CC)C(=O)Cn1cnc2ccccc2c1=O 5.63%
Cc1ccc(/C=C2\C(=O)Nc3ccccc32)o1 11.2%
COc1ccc(N2C(=O)C3CC(C)=C(C)CC3C2=O)c(OC)c1 (configuration not stated) 11.1%
O=C1/C(=C\c2ccco2)NC(=S)N1c1ccccc1 35.2%
Cc1ccc(/C=C2/C(=O)N(c3ccccc3)C(=S)N2C)o1 6.66%
CCOc1ccc(N2C(=O)/C(=C/c3ccc(C)o3)N(C)C2=S)cc1 15.8%
Cc1ccc(/C=C2/NC(=O)N(c3ccccc3)C2=O)o1 22.8%
COc1ccc(N2C(=O)/C(=C/c3cccs3)NC2=S)cc1 14.1%
CCCN1C(=O)/C(=C/c2ccc(C)o2)NC1=S 33.1%
COc1cc(O)c(C(CC(=O)N2CCCC(C)C2)c2ccc3c(c2)OCO3)c(OC)c1 (configuration not stated) 6.43%
Cn1cccc1C(=O)NNC(=O)c1ccccc1Br 8.13%
CC1(C)CC(=O)/C(=C(\O)Cc2ccccc2)C(=NCCCCCC(=O)O)C1 4.38%
CCCCNCc1cccn1-c1ccccc1 24.7%
COc1c(C)cccc1C(=O)Nc1ccc(OCC(=O)N2CCOCC2)cc1C 14.7%
COCC(=O)N/N=C\c1ccccc1OC/C=C/c1ccccc1 4.69%
COc1ccc(N=Cc2[nH]c3ccccc3c2O)cc1 13.7%
C=CCOc1ccc(C=Nc2ccc(OC)cc2)c(O)c1 28.3%
Cc1csc(NC(=O)CSc2nnc(-c3ccccc3)o2)n1 -6.99%
COc1cc(/C=N/NC(=O)CSc2nc3ccccc3n2C)cc(OC)c1OC -1.56%
CCn1c(SCC(=O)N/N=C/c2ccc(OC)c(OC)c2)nc2ccccc21 6.02%
Cc1cc(SCC(=O)N/N=C/c2ccc(C(=O)O)cc2)nc2ccccc12 6.65%
O=C(N/N=C/c1ccc(O)cc1)c1cc(-c2ccccc2)nc2ccccc12 14.6%
COc1cc(/C=N/NC(=O)c2cc(-c3ccccc3)nc3ccccc23)ccc1O 25.1%
Cn1c(SCC(=O)N/N=C/c2ccncc2)nc2ccccc21 2.44%
CCn1c(SCC(=O)N/N=C/c2cc(OC)c(O)c(OC)c2)nc2ccccc21 -7.37%
Cc1cc(SCC(=O)N/N=C/c2ccc(O)cc2O)nc2ccccc12 7.95%
C#CCOCCOCCOCCNc1nc(N2CCN(C(=O)CCCCCCCCCCNC(=O)[C@@H](CCC(=O)O)n3cc(CCCCCN)nn3)CC2)nc(N2CCN(C(=O)CCCCCCCCCCNC(=O)[C@H](CO)n3cc(CCCCCN)nn3)CC2)n1 31.5%
CCOC(=O)C1=C(C)N(C)C(=S)N(C)C1c1ccc(OC)cc1 (configuration not stated) -2.82%
CCOc1cc2sc(N3CCC(C(=O)NCCCN4CCCC4=O)CC3)nc2cc1Br 12.1%
Cc1ccc(C(=O)NCCc2n[nH]c(=S)n2C)cc1 10.6%
CCC(=O)N1c2ccccc2[C@@H](N(C(C)=O)c2ccccc2)C[C@H]1C 4.31%
O=C(c1ccccc1)N1CCN(C2CC3CCC2C3)CC1 (configuration not stated) 6.45%
O=C1/C(=C/c2ccc(F)cc2)SC(=S)N1CC(=O)N1CCCCC1c1cccnc1 (configuration not stated) 18.2%
CCOC(=O)c1c(C)n(C)c2c(C)cc(O)c(OC(C)=O)c12 1.3%
COC(=O)c1ccc(N)c(CS(=O)(=O)c2ccc(Cl)cc2)c1 -0.68%
OCC1(Cc2ccccc2)CCCN(Cc2ccc3c(c2)OCCO3)C1 (configuration not stated) 10.8%
CC(C)n1cnc2cc(NCc3nc4ccccc4n3C)ccc21 20.2%
O=C(CSc1nc2ccccc2o1)N/N=C/c1ccccc1 12.4%
O=C(CSc1nc2ccccc2o1)N/N=C/c1ccc(C(=O)O)cc1 16.5%
O=C(Cc1nnc(NC(=O)c2ccccc2)s1)N/N=C/c1ccc(O)cc1 17.1%
Cc1ccc(C(=O)Nc2nnc(CC(=O)N/N=C/c3ccc(O)c(O)c3)s2)cc1 19.4%
CCN(CC(=O)Nc1c(F)cccc1F)C(=O)/C=C/c1ccc(Br)s1 18.8%
Cc1ccc(-c2cn3c(n2)SCC3)cc1 23.1%
Oc1ccc(-c2cn3c(n2)SCC3)cc1 28.9%
Cc1ccc(C)c(S(=O)(=O)N2CCCCC2CCNC(=O)C(=O)NCc2cccnc2)c1 (configuration not stated) 11.7%
CN(C)CCn1c(COc2ccccc2)nc2ccccc21 27.6%
COc1ccc(N2CCN(C(=S)NCc3ccc(C)cc3)CC2)cc1 5.85%
CCCCCC(=O)NC(NC(=S)Nc1ccc(S(N)(=O)=O)cc1)C(Cl)(Cl)Cl (configuration not stated) 7.24%
O=C(Nc1cccc(N2CCCC2)c1)c1cccs1 7.12%
O=C(Nc1cccc(-n2cnnn2)c1)c1cccs1 6.94%
CN1CCCN(C(=O)CSc2ccccc2)CC1 27.3%
Cc1ccc(/C=C/C(=O)NCc2ccco2)o1 16.3%
O=C1C(=Cc2cccn2-c2ccc(O)cc2)C(=O)c2ccccc21 3.5%
O=C1NC(=S)N/C1=C/c1cccn1-c1ccc([N+](=O)[O-])cc1 5.15%
COc1ccc(N(CC(=O)Nc2ccc(C)cc2C)S(=O)(=O)c2c(C)n[nH]c2C)cc1 17.7%
O=C(COC(=O)c1n[nH]c2ccccc12)Nc1cccc(S(=O)(=O)N2CCOCC2)c1 7.02%
CCOc1ccc(NS(=O)(=O)c2ccc3[nH]c(=O)oc3c2)cc1 1.63%
CCOc1ccc(S(=O)(=O)Nc2ccc(O)c(Sc3ncn[nH]3)c2)cc1 6.38%
O=C(c1ccc(S(=O)(=O)Nc2ccc(F)cc2)cc1)N1CCN(c2ccccn2)CC1 10.4%
COc1cc(/C=C2/SC(=O)NC2=O)ccc1OC(=O)c1ccco1 15.8%
COC(=O)c1ccc(N2NC(=O)/C(=C/c3ccc(OC)c(OC)c3)C2=O)cc1 23.8%
COc1cc(/C=C2/C(=O)NN(c3cccc(C)c3)C2=O)cc([N+](=O)[O-])c1O 12.9%
COc1cc(/C=C2/C(=O)NN(c3ccc(Cl)cc3)C2=O)cc(Br)c1O 32.1%
COc1cc(/C=C2\C(=O)NN(c3ccc(C)cc3)C2=O)cc([N+](=O)[O-])c1O 36.6%
COc1cc(/C=C2\C(=O)N(c3ccc(S(N)(=O)=O)cc3)N=C2C)ccc1OC(=O)c1ccco1 32.1%
O=C(c1cccc2nc3ccccc3nc12)N1CCOCC1 13.7%
Cc1ccccc1N1C(=O)c2cccc([N+](=O)[O-])c2C1=O 18.8%
Cc1cccn2c(CNCCSc3nccn3C)c(C(=O)N3CCCCC3)nc12 14.5%
O=C(Nc1nncs1)Oc1ccccc1 14.9%
CCCCc1nc(SCC(=O)N2CCCC2)c2c(=O)n(C)c(=O)n(C)c2n1 8.36%
O=C(NNC(=O)C1CC=CCC1)c1ccccc1O (configuration not stated) -2.59%
O=C(Nc1nccs1)C1CC=CCC1 (configuration not stated) 2.9%
O=C(Nc1ccc(F)cc1)C1CCCO1 (configuration not stated) 22.1%
O=C(Nc1ccc(F)cc1)c1ccc(NC(=O)C2CCCO2)cc1 (configuration not stated) 1.01%
O=C(Nc1cccc(O)c1)c1ccc(NC(=O)C2CCCO2)cc1 (configuration not stated) 12.5%
O=C(Nc1ccc(Oc2ccc(NC(=O)C3CCCO3)cc2)cc1)C1CCCO1 (configuration not stated) 5.21%

Reference: PubChem BioAssay AID1903 (Southern Research Specialized Biocontainment Screening …, 2009)
